Source: PubChem BioAssay AID1508649 (National Center for Advancing Translational Sciences (NCATS), 2021)
The whole screen tested about 43,000 compounds, of which about 830 (1.9%) were called active. Roughly 30% stayed inconclusive and do not appear here. This excerpt belongs to a sample that is enriched for actives. Values without a mark were called inactive. How the source made its calls: active means clear falling dose curves in both reporters; inconclusive means both reporters move, but less clearly or upward; inactive means either reporter flat; the % is the NLuc reporter signal.

Test: Cell-based coincidence reporter assay to measure PMP22 gene transcription in S16 Pmp22-F2sN cells - Primary screen
Conditions: S16 Pmp22-F2sN Schwann cells (luciferase reporters placed in the Pmp22 gene), FLuc/NLuc coincidence luminescence, 24 h; series mostly up to 57.5 µM; activity change, negative = inhibition: at the top concentration
Text: Assay Provider: Jim Inglese Ph.D. National Center for Advancing Translational Science, National Institutes of Health, Rockville, MD CMT is a heterogeneous group of neurological disorders that affect approximately 1 in 2,500 people. In particular, the most common form of CMT, CMT1A is genetically linked to the duplication of the PMP22 gene which leads to Schwann cell overexpression, thus manifesting itself as a typical case of dose-sensitive diseases. To identify small molecule compounds that can mediate the expression of PMP22 we developed a phenotypic assay screening strategy by utilizing genome editing techniques to construct Schwann cell lines containing novel reporter technology to monitor the transcriptional or translational regulation of PMP22. For high sensitivity we use a bioluminescent reporter system embedded in the 3' UTR of the PMP22 gene (S16(c9) Pmp22-F2sN) to identify compounds that inhibit gene expression. […] We can further discriminate the effect of all transcriptionally active molecules on PMP22 translation or stability with an assay that incorporates a short NLuc peptide (HiBiT) at the C-terminus of expressed PMP22 (S16(f8) PMP22-HiBiT) allowing alpha complementation and luminescence detection of membrane-associated PMP22 protein. These assays were screened against the NCATS Sytravon Library Collection. Miniaturization of these assays to 1536-well plate format for quantitative high throughput screening (qHTS) yielded rich data sets immediately from the qHTS assay (S16(c9) Pmp22-F2sN), when compared with data from a cell viability assay (Cell TiterGlo) to identify compounds that decreased the output signals through cellular toxicity to streamline the selection process of actives for subsequent characterization using the HiBiT assay (S16(f8) PMP22-HiBiT).
Cell-based coincidence reporter assay to measure PMP22 gene transcription in S16 Pmp22-F2sN cells PROTOCOL TABLE (format as described by Inglese J, Shamu CE and Guy RK. 2007) SEQUENCE No. (e.g., 1, 2, 3, etc.); […] (e.g., Cells, Incubation, Reagent, etc.); VALUE and DESCRIPTION. 1. Cells. Add 500-1,000 cells in 4 uL in growth media (DMEM High Glucose, No Phenol Red media + 10% heat-inactivated FBS + 1% Pen/Strep supplemented media) per well into Greiner 1536-well white/solid bottom high base, TC-treated plates. 2. Compounds. Library compounds and controls added at 23nL per well, transferred by Pin Tool. 3. Incubation. Incubate plates at 37C, 5% CO2, 95% RH for 24 h. 4. Reagent. Add 3.5uL Nano-Glo Dual-Luciferase Reporter Assay System reagent 1: Lysis and FLuc reagent per well of Greiner 1536-well plates. 5. Incubation. Incubate plates at room temperature for 10 min., protect from light. 6. Detector. FLuc luminescence measured using CCD-based camera (Viewlux). 7. Reagent. Add 3.5uL Nano-Glo Dual-Luciferase Reporter Assay System reagent 2: Stop&Glo reagent per well of Greiner 1536-well plates. 8. Incubation. Incubate plates at room temperature for 10 min., protect from light. 9. Detector. NLuc luminescence measured using CCD-based camera (Viewlux). NOTES (numbers refer to Sequence numbers above; values are from representative experiments) 6. Luminescence Read #1 (FLuc): Clear filter; Exposure = 10 sec, Gain = High, Speed = Slow, Binning = 2X 9. Luminescence Read #2 (NLuc): Clear filter; Exposure = 1 sec, Gain = High, Speed = Slow, Binning = 2X REFERENCES: 1. Inglese J, Shamu CE and Guy RK, Reporting data from high throughput screening of small molecule libraries, Nature Chemical Biology, 2007, 3(8): 438-441. doi.org/10.1038/nchembio0807-438 2. Yasgar A, Shinn P, Jadhav A, Auld DS, Michael S, Zheng W, Austin CP, Inglese J and Simeonov A, Compound Management for Quantitative High-Throughput Screening. J. Assoc. Lab. Auto., 2008, 13: 79-89. doi: 10.1016/j.jala.2007.12.004
On the % scale 0 is the no-effect control and ±100 the full control effect; potency means the concentration at half of the fitted maximal effect.

Structure (SMILES) | activity change, negative = inhibition | Potency
COc1ccc(-c2nn3c(-c4ccc(OC)cc4)nnc3c3ccccc23)cc1 | 2.98% | –
CC(C)S(=O)(=O)c1oc(-c2ccc(F)cc2)nc1S(=O)(=O)c1ccc(F)cc1 | – | 2.05 µM (active)
Cc1ccc(C)c(S(=O)(=O)n2nc(C)c(S(=O)(=O)N3CCC(C)CC3)c2C)c1 | -0.0168% | –
CCOc1ccc(N(Cc2ccccc2)C(=O)c2nc(S(C)(=O)=O)ncc2Cl)cc1 | – | 1.5 µM (active)
CCOc1ccc(NC(=O)C2CCN(S(=O)(=O)c3cc(-c4noc(C)n4)ccc3C)CC2)cc1 | -42.5% | –
COc1ccc(C)cc1N(C)C(=O)c1c(C)oc2ncnc(N3CCOCC3)c12 | -13.9% | –
COc1ccc(-c2nn3c(=O)cc(CN4CCN(C(=O)c5ccc(OC)c(OC)c5)CC4)nc3s2)cc1 | 12.8% | –
COc1ccc(C(=O)N2CCC(c3nc4ccccc4o3)CC2)cc1 | -2.94% | –
Cc1ccc(NC(=O)C2CCCN2S(=O)(=O)c2cccc3cccnc23)c(C)c1 (centres undefined) | -8.58% | –
COc1ccc(OC)c(CCNC(=O)CCCn2c(=O)c3cccn3c3cccnc32)c1 | -47.8% | –
COc1ccc(-n2nc(C(=O)NCCc3ccc(Cl)cc3)c3c4ccccc4n(C)c3c2=O)cc1Cl | -8.53% | –
COc1ccc(N2CC(C(=O)NCCS(=O)(=O)N3CCN(c4ccccc4)CC3)CC2=O)cc1 (centres undefined) | 5.34% | –
Cc1nnc(N2CCCC(C(=O)NCCN(C)C)C2)c2nn(-c3ccccc3)c(C)c12 (centres undefined) | -57.6% | –
CCOCCCNC(=O)c1cc2c(=O)n3ccccc3nc2s1 | -12.9% | –
COc1ccccc1-c1noc(-c2ccc(NCc3ccccc3)c([N+](=O)[O-])c2)n1 | -5.34% | –
Cc1ccc(C)c(N2CCN(C(=O)Cn3nc(C)c4sc5ccccc5c4c3=O)CC2)c1 | 11.4% | –
Cc1c(Cl)cccc1NC(=O)N1CCN(C(=O)c2nsc3ccccc23)CC1 | 6.76% | –
CCCCOc1ccc(Cn2c(=O)oc3ccc(C)cc32)cc1OC | -12.8% | –
CCC(=O)N1CCc2cc(Br)cc(S(=O)(=O)CCC(=O)N3CCN(c4ccc(F)cc4)CC3)c21 | -7.19% | –
Cc1cc(F)ccc1NS(=O)(=O)c1ccc(-n2cccn2)cc1 | – | 15 µM (active)

Structure (SMILES) | activity change, negative = inhibition | Potency
COc1cc(OC)c(NC(=O)c2nc(-c3ccncc3)no2)cc1Cl | -11.9% | –
Cc1ccc(Cn2c(C)c3cnn(CC(=O)NCc4ccccc4)c(=O)c3c2C)cc1 | – | 8.43 µM (active)
COc1ccccc1-c1cc(C(F)(F)F)nc(S(=O)(=O)CCCC(=O)Nc2ccc(F)cc2F)n1 | – | 11.3 µM (active)
CCc1ccccc1NC(=O)N1CCN(C(=O)c2nsc3ccccc23)CC1 | 2.47% | –
CCOc1ccc(N(CC)C(=O)C2CCN(S(=O)(=O)c3cccc4nonc34)CC2)cc1 | -35.2% | –
CCOC(=O)c1ccc(NC(=O)CSc2nc3c([nH]c4ccccc43)c(=O)n2C)cc1 | – | 14.1 µM (active)
COc1ccc(Cn2ccnc2SCC(=O)Nc2ccc3c(c2)OCO3)cc1 | -13% | –
COC(=O)c1c(NC(=O)CCCOc2ccccc2)sc2c1CCC(C)C2 (centres undefined) | 7.02% | –
CCOC(=O)c1c(NC(=O)c2cc(CC)on2)sc(C(C)=O)c1C | 10.7% | –
COC(=O)c1cc2occc2n1Cc1nc(-c2ccc(C)cc2)oc1C | -7.42% | –
COc1ccc(/C=C/c2noc(-c3ccccc3O)n2)cc1OC | -88.6% | –
COc1ccc(NS(=O)(=O)c2cc3c(cc2C)N(C(C)=O)CCO3)cc1 | -6.59% | –
COc1ccc(NC(=O)C2CCN(c3ccc(Sc4ccc(C)cc4)nn3)CC2)c(OC)c1 | -27.1% | –
COc1cccc(NC(=O)C(=O)NCC(c2ccc3c(c2)OCO3)N2CCN(C)CC2)c1 (centres undefined) | -29.9% | –
Cc1ccc(-c2noc(CSc3nnc(-c4ccc(Cl)cc4)n3C)n2)cc1 | -54.7% | –
CC1CCN(S(=O)(=O)c2ccc3c(c2)N(CC(=O)NCCc2ccccc2)C(=O)CO3)CC1 | -25.2% | –
Cc1ccccc1CNC(=O)CSc1nnc(C)c2c(C)n(-c3ccccc3)nc12 | – | 16.8 µM (active)
CCCCS(=O)(=O)c1oc(-c2cccs2)nc1S(=O)(=O)c1ccccc1 | – | 1.82 µM (active)
COc1cc(C(=O)NCCc2csc3nc(-c4ccccc4C)nn23)cc(OC)c1OC | 44.6% | –
Cc1ccccc1C(=O)Nc1sc2c(c1C(=O)N1CCC(C)CC1)CCCC2 | -10.7% | –

Structure (SMILES) | activity change, negative = inhibition | Potency
Cc1cccc(NC(=O)CN(c2ccc(C(C)C)cc2)S(=O)(=O)c2c(C)nn(C)c2C)c1C | -1.83% | –
Cc1ccccc1CSc1nc2c([nH]c3ccccc32)c(=O)n1C | -13.5% | –
CCCn1c2ccccc2c2cnn(CC(=O)NCCCOC(C)C)c(=O)c21 | -4.77% | –
COc1ccccc1CNC(=O)C(=O)NCC(c1ccco1)S(=O)(=O)c1ccc(F)cc1 (centres undefined) | -28.9% | –
CCc1ccc2oc(-c3ccc(C)c(NC(=O)/C=C/c4ccco4)c3)nc2c1 | -6.73% | –
COc1ccc(CNC(=O)CSc2nc3ccccc3nc2Cc2ccccc2)cc1 | 0.264% | –
COc1cccc(C(=O)N(Cc2cccc(Cl)c2)Cc2ccco2)c1 | -23.2% | –
COc1ccc(OC)c(-n2nnc(-c3nc(-c4cc(OC)c(OC)c(OC)c4)no3)c2C)c1 | -0.737% | –
CCCN1C(=O)C(O)(CC(=O)c2ccc(CC)cc2)c2cc(Br)ccc21 (centres undefined) | – | 12.6 µM (active)
NC(=O)CSc1nc2c(oc3ccccc32)c(=O)n1Cc1ccccc1 | -17.2% | –
CCOC(=O)c1ccc(NC(=O)C2CC(=O)NC(=Nc3ccc(C)c(C)c3)S2)cc1 (centres undefined) | -24.1% | –
Cc1cc(-c2ccccc2)n2nc(-c3ccccc3)cc2n1 | 24.1% | –
Cc1ccc(Nc2c(-c3ccc(C)s3)nc3ccccn23)cc1 | -18.5% | –
Cc1ccc(CSc2oc(-c3cccs3)nc2S(=O)(=O)c2ccc(C)cc2)cc1 | 8.14% | –
CCOC(=O)c1cccc(NC(=O)c2cc(CN3CCCC3)on2)c1 | 4.87% | –
Cc1ccc(CNC(=O)CSc2c3c(nc4cc(Cl)ccc24)CCCC3)cc1 | -14.6% | –
CCOc1ccccc1NC(=O)Cn1nnc(C(=O)NCc2cccs2)c1N | – | 0.401 µM (active)
CCC(=O)N1CCc2cc(S(=O)(=O)NC(CC(C)C)C(=O)NCCc3cccc(C)c3)ccc21 (centres undefined) | 7.22% | –
O=C(Nc1ccc2nc(SCCOc3ccccc3)sc2c1)c1ccco1 | -21.5% | –
